# Results: PubChem BioAssay
# Calls of active or inactive are those of the source.
# Assays:
# [1] = compounds binding Alexa647 anti-His antibody – biochemical, small-molecule microarray, 635 nm fluorescence, artefact control for SMM control protein annotation, primary screen (AID 1128); details: higher = more signal;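 note: score merges feature fluorescence with signal-to-noise for each printed compound spot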
# [2] = tested on: Human papillomavirus type 1a E7 protein (residues 1-88); test: HPV1a E7 small-molecule binders, primary screen, biochemical, small-molecule microarray, residues 1-88, 635 nm (AID 1129); details: small-molecule microarray binding, fluorescence 635 nm; higher = more signal
# [3] = molecular target: Focal adhesion kinase 1 (Homo sapiens) (UniProt Q05397); test: PTK2 protein binding on printed compound slides – biochemical, small-molecule microarray, 635/667 nm fluorescence, BSA, DTT, primary screen (AID 1130); details: 635 nm fluorescence, higher = more signal;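 note: composite of spot emission at 667 nm and signal to noise over triplicate slides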
# [4] = tested on: Fibrinogen (Alexa647-labelled); test: Alexa647-fibrinogen binding to printed small molecules – biochemical, small-molecule microarray, 635/667 nm fluorescence, artefact control for SMM control-protein annotation, profiling panel (AID 1131); details: fibrinogen-A647 binding fluorescence, higher = more signal;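 note: z-score merges 667 nm fluorescence with per-spot signal-to-noise over triplicate slides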
# [5] = molecular target: Follistatin (Homo sapiens) (UniProt P19883); test: FST protein binding to printed compounds – biochemical, small-molecule microarray, 635/667 nm fluorescence, primary screen (AID 1132); details: 635 nm fluorescence, higher = more signal
# [6] = molecular target: Fibroblast growth factor 2 (Homo sapiens) (UniProt P09038); test: basic fibroblast growth factor binding to printed compounds – biochemical, small-molecule microarray, 635/667 nm fluorescence, primary screen (AID 1133); details: FGF2, fluorescence 635/667, higher = more signal
# [7] = JC-1 mitochondrial potential readout, lung cancer cells – cell-based, A549, JC-1 fluorescence, basal, 24 h, 100 nL, profiling panel (AID 1138); details: higher = more signal;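 note: A549 lung adenocarcinoma cells under basal conditions with no added stimulus; test concentration not given here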
# Lefty1 = Lefty1 protein binding to printed compounds – biochemical, small-molecule microarray, 635/667 nm fluorescence, primary screen (AID 1139); details: fluorescence 635/667, higher = more signal
# [8] = tested on: wheat germ agglutinin (Triticum aestivum), Alexa647-labelled; test: Alexa647-WGA lectin binding to printed small molecules – biochemical, small-molecule microarray, 635/667 nm fluorescence, artefact control for SMM control-protein annotation, profiling panel (AID 1140); details: WGA-A647 binding, 635 nm fluorescence, higher = more signal;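 note: score merges 667 nm feature emission with signal to noise over triplicate slides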
# [9] = molecular target: Luciferin 4-monooxygenase (Photinus pyralis) (UniProt P08659); test: inhibition of purified Photinus pyralis luciferase – biochemical, luminescence, purified enzyme, 2006 set, primary screen (AID 1141); details: purified firefly luciferase, SteadyGlo luminescence, 30 min; higher = more signal, called active from +8 up or from −8 down;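 note: cell-free assay with purified firefly luciferase at 100 ng per well in PBS; test concentration not given here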
# Sequence of Luciferin 4-monooxygenase (Photinus pyralis) (P08659 whole entry, looked up): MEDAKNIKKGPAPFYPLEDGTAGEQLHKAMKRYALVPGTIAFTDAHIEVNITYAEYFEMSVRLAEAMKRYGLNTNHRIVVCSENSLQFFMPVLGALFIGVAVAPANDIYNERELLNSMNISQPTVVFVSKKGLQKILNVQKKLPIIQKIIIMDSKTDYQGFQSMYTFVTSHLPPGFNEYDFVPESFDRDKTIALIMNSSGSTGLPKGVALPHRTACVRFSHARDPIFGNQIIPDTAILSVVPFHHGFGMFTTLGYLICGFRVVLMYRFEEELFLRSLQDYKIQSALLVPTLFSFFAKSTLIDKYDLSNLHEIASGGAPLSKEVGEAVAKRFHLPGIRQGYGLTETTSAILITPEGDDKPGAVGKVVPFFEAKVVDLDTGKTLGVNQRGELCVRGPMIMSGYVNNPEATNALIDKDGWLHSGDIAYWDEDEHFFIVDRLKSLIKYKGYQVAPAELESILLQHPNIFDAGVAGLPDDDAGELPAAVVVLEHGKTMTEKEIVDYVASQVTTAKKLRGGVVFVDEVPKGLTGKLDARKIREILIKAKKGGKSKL
# Sequence of Focal adhesion kinase 1 (Homo sapiens) (Q05397 whole entry, looked up): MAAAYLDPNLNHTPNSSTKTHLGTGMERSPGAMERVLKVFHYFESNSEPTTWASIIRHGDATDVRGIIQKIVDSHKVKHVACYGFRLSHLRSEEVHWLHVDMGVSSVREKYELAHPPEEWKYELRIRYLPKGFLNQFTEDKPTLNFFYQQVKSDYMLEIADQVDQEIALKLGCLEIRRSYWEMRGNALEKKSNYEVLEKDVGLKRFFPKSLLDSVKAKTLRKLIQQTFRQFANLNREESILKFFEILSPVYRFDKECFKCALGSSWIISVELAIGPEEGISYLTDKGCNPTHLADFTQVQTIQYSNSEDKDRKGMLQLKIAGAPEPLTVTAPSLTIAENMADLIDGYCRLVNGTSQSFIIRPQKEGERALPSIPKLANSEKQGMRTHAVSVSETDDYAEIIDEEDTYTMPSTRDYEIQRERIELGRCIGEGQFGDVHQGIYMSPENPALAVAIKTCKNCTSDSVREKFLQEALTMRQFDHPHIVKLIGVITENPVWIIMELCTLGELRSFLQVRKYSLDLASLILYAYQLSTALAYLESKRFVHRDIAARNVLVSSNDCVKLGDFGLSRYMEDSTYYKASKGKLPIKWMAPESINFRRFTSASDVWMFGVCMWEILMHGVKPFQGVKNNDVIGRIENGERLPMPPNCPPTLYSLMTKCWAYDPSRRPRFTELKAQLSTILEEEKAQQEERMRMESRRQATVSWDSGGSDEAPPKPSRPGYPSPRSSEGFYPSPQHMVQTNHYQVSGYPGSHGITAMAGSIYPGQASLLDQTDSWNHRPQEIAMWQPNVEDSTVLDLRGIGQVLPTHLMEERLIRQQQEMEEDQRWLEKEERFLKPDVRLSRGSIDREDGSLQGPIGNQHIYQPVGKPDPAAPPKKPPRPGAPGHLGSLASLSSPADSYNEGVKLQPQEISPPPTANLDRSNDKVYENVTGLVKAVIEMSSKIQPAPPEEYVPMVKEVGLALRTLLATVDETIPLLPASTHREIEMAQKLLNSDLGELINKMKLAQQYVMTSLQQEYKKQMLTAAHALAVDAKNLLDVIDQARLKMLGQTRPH
# Sequence of Follistatin (Homo sapiens) (P19883 whole entry, looked up): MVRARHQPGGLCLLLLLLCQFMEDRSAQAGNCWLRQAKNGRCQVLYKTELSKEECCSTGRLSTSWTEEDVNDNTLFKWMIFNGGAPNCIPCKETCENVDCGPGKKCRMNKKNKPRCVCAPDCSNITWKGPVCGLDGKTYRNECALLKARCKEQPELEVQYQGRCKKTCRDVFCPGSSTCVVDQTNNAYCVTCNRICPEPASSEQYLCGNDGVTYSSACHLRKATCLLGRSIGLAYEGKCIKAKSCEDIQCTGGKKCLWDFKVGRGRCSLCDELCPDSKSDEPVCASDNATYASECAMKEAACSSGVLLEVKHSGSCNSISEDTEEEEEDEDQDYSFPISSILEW
# Sequence of Fibroblast growth factor 2 (Homo sapiens) (P09038 whole entry, looked up): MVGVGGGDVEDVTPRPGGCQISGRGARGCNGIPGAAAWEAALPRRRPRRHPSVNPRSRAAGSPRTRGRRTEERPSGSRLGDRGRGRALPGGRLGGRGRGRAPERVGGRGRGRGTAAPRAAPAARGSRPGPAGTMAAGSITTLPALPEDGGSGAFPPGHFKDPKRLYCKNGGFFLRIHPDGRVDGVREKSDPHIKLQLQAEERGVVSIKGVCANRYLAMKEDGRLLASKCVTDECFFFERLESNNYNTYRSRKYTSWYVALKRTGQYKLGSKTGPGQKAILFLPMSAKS
Structure (SMILES),composite z-score [1],composite z-score [2],composite z-score [3],composite z-score [4],composite z-score [5],composite z-score [6],z-score [7],composite z-score (Lefty1),composite z-score [8],z-score [9]
CCOC(=O)C1=CCC(c2cccc3ccccc23)N(S(=O)(=O)c2ccc(C)cc2)C1 (stereo not given),0.206,1.17,1.02,0.928,0.825,-0.509,2.43,0.052,0.697,1.72 (inactive)
O=C1O[C@@H](c2ccccc2)[C@@H](c2ccccc2)N2[C@@H](c3ccc(O)cc3)[C@]3(C(=O)Nc4ccc(C#CC5(O)CCCCCC5)cc43)[C@@H](C(=O)Nc3nc4ccccc4s3)[C@H]12,1.87,1.22,0.706,0.886,1.37,1.21,-0.901,1.53,1.26,-1.4 (inactive)
COc1ccc([Si](C)(C)[C@@H]2[C@@H](CCO)O[C@]3(C(=O)N(Cc4ccc(NC(=O)[C@H](C)O)cc4)c4ccccc43)[C@H]2C)cc1,1.79,1.06,0.293,0.94,0.403,0.137,-1.61,0.215,0.852,-0.546 (inactive)
CC1=C([C@H](O)CCc2ccccc2)[C@H](CO)[C@@H]2C(=O)N(Cc3ccccc3)C(=O)[C@@H]2C1,0.635,0.0269,0.194,0.962,0.738,0.113,0.901,0.388,0.313,0.215 (inactive)
O=C1c2ccccc2[C@](Cc2ccccc2I)(C(=O)NCC(F)(F)F)[C@H](c2ccc(CO)cc2)N1Cc1ccccc1C(F)(F)F,0.722,1.22,0.857,0.351,0.678,0.381,1.67,0.108,0.479,-0.956 (inactive)
O=C(O)[C@@H]1Cc2c([nH]c3ccccc23)[C@@H](c2ccccc2)N1,0.247,0.299,0.948,0.651,0.607,0.197,0.375,0.244,0.0252,-0.0866 (inactive)
CO[C@H]1O[C@H](CO)[C@@H](OC(=O)CCc2ccccc2)[C@@H]2OC(=O)[C@H](Cc3cccc(Br)c3)C/C=C/C[C@@H](Cc3cccc(Br)c3)C(=O)O[C@@H]12,0.345,0.399,-0.0961,0.0162,-1.19,-0.706,0.309,-0.752,0.978,-1.07 (inactive)
C=CCN1C(=O)[C@@]2(Cc3ccccc3)N=C(c3ccc(OCCCO)cc3)O[C@H]2c2ccccc21,1.69,1.23,0.665,0.578,1.39,1.08,-0.993,0.398,0.648,-5.51 (inactive)
[N-]=[N+]=Nc1ccccc1C[C@@]1(C(=O)N2CCOCC2)N=C(c2ccc(OCCCO)cc2)O[C@@H]1c1ccccc1N=[N+]=[N-],2.48,1.19,1.41,0.886,1.42,0.667,2.03,0.0674,1.22,-3.69 (inactive)
Cc1ccc([C@@H]2CC=C(C(=O)O)[C@H](c3ccccc3)N2S(=O)(=O)c2ccc(C)cc2)cc1,2.65,1.24,0.574,0.894,-0.358,-0.847,-1.47,-0.691,1.35,1.33 (inactive)
O=C1C2C=CC(C(O)C(c3ccccc3)c3ccccc3)N(Nc3ccc([N+](=O)[O-])cc3)C2C(=O)N1c1ccccc1 (stereo not given),1.79,1.24,0.248,0.953,1.04,-0.255,-0.351,0.35,1.28,1.66 (inactive)
C=C(COC)/C(=C/C[C@H](OC(C)=O)c1ccc(OCCO)cc1)c1cnc2ccccc2c1,-0.418,1.14,0.771,0.333,1.4,0.813,1.8,1.27,1.23,-1.81 (inactive)
O=C1O[C@H](c2ccccc2)[C@H](c2ccccc2)N2[C@H]1[C@@H](C(=O)Nc1nc3ccccc3s1)[C@]1(C(=O)Nc3ccc(C#CC4=CCCCC4)cc31)[C@H]2c1ccccc1OCCO,0.485,1.15,0.66,0.797,0.968,1.2,-2.27,0.966,-0.17,-1.01 (inactive)
C=C(COC)C(=O)CC[C@H](OC(=O)c1ccccc1-c1ccccc1C(=O)O)c1cccc(OCCO)c1,2.49,1.27,0.403,-0.46,1.56,2.11,-1.02,1.65,-0.496,-4.13 (inactive)
C[C@]1(C(=O)NCc2ccccc2)c2ccccc2C(=O)N(Cc2cc(C(F)(F)F)cc(C(F)(F)F)c2)[C@H]1c1ccc(CO)cc1,-0.152,1.19,0.415,0.749,1.34,1.72,0.195,0.221,0.322,-0.543 (inactive)
C=CC[C@@]1(C(=O)N2CCOCC2)N=C(c2ccc(OCCCO)cc2)O[C@@H]1c1ccccc1,0.805,1.19,1.57,-0.0135,-0.338,-0.355,1.89,-1.02,0.868,-0.871 (inactive)
